The list shows a part of the results. How many sequences the whole screen found active is unknown.

For this assay, the target named is furin, P09958. The assay is described as follows: furin cleavage Z-score vs untreated control; higher = more cleavage, active = 3.5 or more, inactive = 1 or less, 8 variable residues between constant flanks. Here is the method: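 Multiplexed peptide-cDNA fusion cleavage assay. 8-mer variable peptides flanked by constant Cys-Ala (N-term) and Ala-Gly-Asn-Ala-Ser-Ala-Ser-Ala (C-term) and conjugated to a cDNA oligonucleotide were bead-immobilised via the N-terminus. They were treated with purified furin at a 1:10 enzyme:substrate ratio in 50 mM HEPES pH 7.5, 1 mM CaCl2, 100 mM NaCl for 7.5, 15 or 30 min. Released cDNA was counted by next-generation sequencing, and log counts versus no-furin controls were lowess-adjusted and converted to robust Z-scores.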
Sequence of furin, P09958 (P09958 whole entry, the tested form may be a part): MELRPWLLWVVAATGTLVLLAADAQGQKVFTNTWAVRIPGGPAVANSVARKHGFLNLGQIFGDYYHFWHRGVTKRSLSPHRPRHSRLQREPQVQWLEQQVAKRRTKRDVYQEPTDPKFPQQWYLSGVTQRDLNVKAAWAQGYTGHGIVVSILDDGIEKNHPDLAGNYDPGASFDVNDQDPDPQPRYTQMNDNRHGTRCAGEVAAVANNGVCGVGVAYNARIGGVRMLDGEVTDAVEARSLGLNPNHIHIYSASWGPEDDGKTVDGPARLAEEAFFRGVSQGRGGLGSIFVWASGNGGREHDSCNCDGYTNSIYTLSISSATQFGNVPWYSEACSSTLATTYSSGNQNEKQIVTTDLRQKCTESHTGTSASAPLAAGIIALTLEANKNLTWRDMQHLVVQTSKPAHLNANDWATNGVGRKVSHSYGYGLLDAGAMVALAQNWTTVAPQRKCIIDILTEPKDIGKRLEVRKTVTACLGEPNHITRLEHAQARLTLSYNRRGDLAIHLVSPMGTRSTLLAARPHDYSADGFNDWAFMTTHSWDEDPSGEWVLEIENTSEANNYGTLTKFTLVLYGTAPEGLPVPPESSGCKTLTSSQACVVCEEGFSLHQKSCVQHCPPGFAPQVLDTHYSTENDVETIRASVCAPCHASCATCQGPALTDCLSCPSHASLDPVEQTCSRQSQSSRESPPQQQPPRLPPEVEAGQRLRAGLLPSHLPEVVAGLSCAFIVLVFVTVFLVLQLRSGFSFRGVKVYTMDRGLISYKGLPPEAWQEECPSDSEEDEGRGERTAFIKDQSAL

B1: FS-604 (peptide)
chain: CALAARKRRQAGNASASA
Regarding B1, the “furin cleavage Z-score” value is 12.2 (active) (7.5 min), 12.1 (active) (15 min) and 10 (active) (30 min).

B2: HC1028 (peptide)
chain: CALLQTASRQAGNASASA
For the sequence B2, the “furin cleavage Z-score” value by setting is: (7.5 min) 0.222 (inactive); (15 min) 0.569 (inactive); (30 min) 0.432 (inactive).

B3: FS-71 (peptide)
chain: CAPPRRKRRQAGNASASA
For the sequence B3, the “furin cleavage Z-score” value was 8.73 (active) (7.5 min), 9.48 (active) (15 min) and 8.32 (active) (30 min).

B4: FS-1025 (peptide)
chain: CALLARDRRQAGNASASA
Regarding B4, the “furin cleavage Z-score” value was 6.87 (active) (7.5 min), 9.4 (active) (15 min) and 7.76 (active) (30 min).

B5: HC994 (peptide)
chain: CALAALAAYCAGNASASA
In the case of B5, the “furin cleavage Z-score” value by setting is: (7.5 min) 0.554 (inactive); (15 min) 1.14; (30 min) 0.545 (inactive).

B6: HC523 (peptide)
chain: CALLADARVCAGNASASA
With B6, the “furin cleavage Z-score” value is, setting by setting: (7.5 min) 0.91 (inactive); (15 min) -0.28 (inactive); (30 min) -1.13 (inactive).

B7: HC1604 (peptide)
chain: CAHGLSAFSLAGNASASA
As for B7, the “furin cleavage Z-score” value is, setting by setting: (7.5 min) 0.973 (inactive); (15 min) 0.919 (inactive); (30 min) 1.37.

B8: HC2029 (peptide)
chain: CAVVYCSMSYAGNASASA
Take B8: the “furin cleavage Z-score” value was -0.409 (inactive) (7.5 min), -0.331 (inactive) (15 min) and 0.819 (inactive) (30 min).

B9: HC1098 (peptide)
chain: CASTEDLVNLAGNASASA
On to B9, for which the “furin cleavage Z-score” value reads like this: (7.5 min) 0.352 (inactive); (15 min) -0.11 (inactive); (30 min) -0.537 (inactive).

B10: HC113 (peptide)
chain: CAVVCCEMSYAGNASASA
As to B10, the “furin cleavage Z-score” value was 1.04 (7.5 min), -0.157 (inactive) (15 min) and 2.06 (30 min).

B11: FS-578 (peptide)
chain: CAAKQRGKRAAGNASASA
Turning to B11, the “furin cleavage Z-score” value reads like this: (7.5 min) 7.85 (active); (15 min) 6.99 (active); (30 min) 6.51 (active).

B12: FS-448 (peptide)
chain: CAKGYRGKRAAGNASASA
On to B12, for which the “furin cleavage Z-score” value was 9.98 (active) (7.5 min), 9.64 (active) (15 min) and 8.26 (active) (30 min).

B13: FS-2859 (peptide)
chain: CAEFKRCWKGAGNASASA
As for B13, the “furin cleavage Z-score” value reads like this: (7.5 min) -0.792 (inactive); (15 min) 0.463 (inactive); (30 min) -0.89 (inactive).

B14: FS-980 (peptide)
chain: CAATPRPRRSAGNASASA
For B14, the “furin cleavage Z-score” value is, setting by setting: (7.5 min) 11.1 (active); (15 min) 11.2 (active); (30 min) 7.55 (active).

B15: FS-348 (peptide)
chain: CALCARPRRSAGNASASA
As for B15, the “furin cleavage Z-score” value is 10.1 (active) (7.5 min), 10.4 (active) (15 min) and 9.44 (active) (30 min).

B16: FS-473 (peptide)
chain: CAPLPRPRRSAGNASASA
With B16, the “furin cleavage Z-score” value (7.5 min) was 6.49 (active), the “furin cleavage Z-score” value (15 min) was 5.07 (active) and the “furin cleavage Z-score” value (30 min) was 4.07 (active).

B17: FS-704 (peptide)
chain: CAQPPRPFRSAGNASASA
On to B17, for which the “furin cleavage Z-score” value (7.5 min) was -0.352 (inactive), the “furin cleavage Z-score” value (15 min) was found to be 1.58 and the “furin cleavage Z-score” value (30 min) was -0.0165 (inactive).

B18: FS-1384 (peptide)
chain: CAPRDRPRRSAGNASASA
On to B18, for which the “furin cleavage Z-score” value reads like this: (7.5 min) 12.7 (active); (15 min) 13.7 (active); (30 min) 10.6 (active).

B19: HC152 (peptide)
chain: CAEVVTDTWVAGNASASA
In the case of B19, the “furin cleavage Z-score” value by setting is: (7.5 min) -0.985 (inactive); (15 min) 0.416 (inactive); (30 min) -1.25 (inactive).

B20: HC69 (peptide)
chain: CATTPCHGSWAGNASASA
Consider B20, for which the “furin cleavage Z-score” value reads like this: (7.5 min) 1.47; (15 min) 0.142 (inactive); (30 min) 1.5.

B21: FS-660 (peptide)
chain: CAGTWRPRRSAGNASASA
In the case of B21, the “furin cleavage Z-score” value runs as follows: (7.5 min) 10.9 (active); (15 min) 11.6 (active); (30 min) 7.85 (active).

B22: FS-952 (peptide)
chain: CARLVRPRRSAGNASASA
As to B22, the “furin cleavage Z-score” value (7.5 min) is 13.4 (active), the “furin cleavage Z-score” value (15 min) was 14.2 (active) and the “furin cleavage Z-score” value (30 min) was 10.3 (active).

B23: HC2403 (peptide)
chain: CAEVPCHRPAAGNASASA
For B23, the “furin cleavage Z-score” value runs as follows: (7.5 min) -1.55 (inactive); (15 min) 0.357 (inactive); (30 min) -0.33 (inactive).

B24: HC2348 (peptide)
chain: CAEVWCHRPSAGNASASA
On to B24, for which the “furin cleavage Z-score” value (7.5 min) was 0.218 (inactive), the “furin cleavage Z-score” value (15 min) is 0.0316 (inactive) and the “furin cleavage Z-score” value (30 min) is 0.64 (inactive).

B25: HC966 (peptide)
chain: CALIRLKPTLAGNASASA
Turning to B25, the “furin cleavage Z-score” value was -1.19 (inactive) (7.5 min), -1.25 (inactive) (15 min) and 0.404 (inactive) (30 min).

B26: HC1467 (peptide)
chain: CAFQYSPGQRAGNASASA
Consider B26, for which the “furin cleavage Z-score” value (7.5 min) is -0.221 (inactive), the “furin cleavage Z-score” value (15 min) was -0.464 (inactive) and the “furin cleavage Z-score” value (30 min) is -2.47 (inactive).

B27: FS-393 (peptide)
chain: CAYRKRQCRSAGNASASA
On to B27, for which the “furin cleavage Z-score” value is, setting by setting: (7.5 min) 5.64 (active); (15 min) 5.62 (active); (30 min) 3.16.

B28: FS-1440 (peptide)
chain: CAYRYRRRRSAGNASASA
Turning to B28, the “furin cleavage Z-score” value was 4.89 (active) (7.5 min), 5.22 (active) (15 min) and 3.7 (active) (30 min).

B29: HC1480 (peptide)
chain: CAYDTRCFDSAGNASASA
As for B29, the “furin cleavage Z-score” value is, setting by setting: (7.5 min) -1.56 (inactive); (15 min) 0.436 (inactive); (30 min) 0.927 (inactive).

B30: FS-1655 (peptide)
chain: CARYQRRSRSAGNASASA
Regarding B30, the “furin cleavage Z-score” value (7.5 min) is 7.45 (active), the “furin cleavage Z-score” value (15 min) was 7.54 (active) and the “furin cleavage Z-score” value (30 min) is 8.29 (active).

B31: FS-111 (peptide)
chain: CAYRRRPPRSAGNASASA
In the case of B31, the “furin cleavage Z-score” value (7.5 min) came out at 1.85, the “furin cleavage Z-score” value (15 min) worked out at 1.04 and the “furin cleavage Z-score” value (30 min) is 0.965 (inactive).

B32: FS-1296 (peptide)
chain: CAYRRRRSRSAGNASASA
As to B32, the “furin cleavage Z-score” value (7.5 min) was 7.22 (active), the “furin cleavage Z-score” value (15 min) was 8.22 (active) and the “furin cleavage Z-score” value (30 min) is 6.95 (active).

Values taken from the supplement of paper PMC3545927.
